From PubChem BioAssay (NCATS)
Results filed as inconclusive are left out. Active and inactive are the calls of the source. Calls come from the whole dose curve; as a rule, active = well fitted curve in the direction sought with a large enough effect; inconclusive = small, poorly fitted or top-dose-only effect, or another doubt; inactive = no such curve, though single readings can be large; an effect the other way counts as inactive or inconclusive. Where a SMILES comes first, the peptide text is derived from it.

What was measured:
HEK293T [1] = assay: qHTS assay to identify novel small-molecules to repurpose for Merkel cell carcinoma treatment (AID 1296009); details: MCC and control cell lines, CellTiter-Glo viability, 72 h; at 44.8 µM (top of the series) unless noted; note: nearly all actives have a fitted effect of over 60% in size
How it was run: (§1)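 Cells were incubated with compound for 72 hr at 37 degree celsius before CellTiter-Glo addition. Luminescence was normalized with no-cell wells as full cytotoxicity and DMSO as baseline.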

C33A = assay: Primary qHTS to identify gynecologic anti-cancer compounds using libraries of approved drugs and bioactive compounds (AID 1345084); details: Gynecologic cancer cell panel viability, ATPlite luminescence, 48 h; series mostly up to 57.5 µM; note: % is set by controls: 0 for no effect and ±100 for the full control effect; nearly all actives have a fitted effect of over 55% in size
How it was run: (§2)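 Cells, 1,000 per well, were allowed to settle for 16 h at 37 C before compound addition. Five concentrations were tested for 48 h, and viability was read by ATPlite luminescence after 15 min at room temperature.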

CASKI = assay: as above; details: Gynecologic cancer cell panel viability, ATPlite luminescence, 48 h; series mostly up to 57.5 µM
How it was run: as §2

Es-2 = assay: as above; details: Gynecologic cancer cell panel viability, ATPlite luminescence, 48 h; series mostly up to 57.5 µM
How it was run: as §2

HeLa = assay: as above; details: Gynecologic cancer cell panel viability, ATPlite luminescence, 48 h; series mostly up to 57.5 µM
How it was run: as §2

Hek293T [2] = assay: as above; details: Gynecologic cancer cell panel viability, ATPlite luminescence, 48 h, control line for the selectivity index; series mostly up to 57.5 µM
How it was run: as §2

JEG-3 = assay: as above; details: Gynecologic cancer cell panel viability, ATPlite luminescence, 48 h; series mostly up to 57.5 µM
How it was run: as §2

CAOV3 = assay: as above; details: Gynecologic cancer cell panel viability, ATPlite luminescence, 48 h; series mostly up to 57.5 µM
How it was run: as §2

NIH3T3 = assay: qHTS assay to identify novel small-molecules to repurpose for Merkel cell carcinoma treatment (AID 1296009); details: MCC and control cell lines, CellTiter-Glo viability, 72 h; at 44.8 µM (top of the series) unless noted; note: nearly all actives have a fitted effect of over 60% in size
How it was run: as §1

COc1cc(/C=C/C(=O)O[C@H]2C[C@@H]3C(C(=O)O)=CO[C@@H](O[C@@H]4O[C@H](CO)[C@@H](O)[C@H](O)[C@H]4O)[C@@H]3[C@H]2C)ccc1O
inactive: outcome (HEK293T [1]) inactive [at 17.4 µM] | Potency (C33A) | outcome (CASKI) | Potency (Es-2) | Potency (HeLa) | Potency (Hek293T [2]) | Potency (JEG-3)

C=C[C@H]1[C@H](O[C@@H]2O[C@H](CO)[C@@H](O)[C@H](O)[C@H]2O)OC=C2C(=O)N3Cc4c([nH]c5ccccc5c4=O)[C@@H]3C[C@H]21
inactive: outcome (HEK293T [1]) inactive [at 17.4 µM] | Potency (C33A) | Potency (CAOV3) | outcome (CASKI) | Potency (Es-2) | Potency (HeLa) | Potency (Hek293T [2]) | Potency (JEG-3)

C[C@@H]1[C@H]2[C@H](O[C@@H]3O[C@H](CO)[C@@H](O)[C@H](O)[C@H]3O)OC=C(C(=O)O)[C@H]2C[C@@H]1OC(=O)/C=C/c1ccc(O)cc1
inactive: outcome (HEK293T [1]) inactive [at 17.4 µM] | Potency (C33A) | Potency (CAOV3) | outcome (CASKI) | Potency (Es-2) | Potency (HeLa) | Potency (Hek293T [2]) | Potency (JEG-3)

C=C1C[C@@]2(O)O[C@@]3(C[C@H]2C(C)C)[C@@H](C)CC[C@@H]13
inactive: outcome (NIH3T3) | Potency (C33A) | Potency (CAOV3) | outcome (CASKI) | Potency (Es-2) | Potency (HeLa) | Potency (Hek293T [2]) | Potency (JEG-3)

COc1ccc([C@H]2OC[C@H]3[C@@H]2CO[C@@H]3c2ccc(O[C@@H]3O[C@H](CO)C(O)[C@H](O)[C@H]3O)c(OC)c2)cc1OC (stereo not given in full)
inactive: outcome (NIH3T3) inactive [at 17.4 µM] | Potency (C33A) | Potency (CAOV3) | outcome (CASKI) | Potency (Es-2) | Potency (HeLa) | Potency (Hek293T [2])

O=C(OC[C@H]1O[C@@H](Oc2ccccc2COC(=O)C2(O)C=CCCC2O)[C@H](O)[C@@H](O)[C@@H]1O)c1ccccc1 (stereo not given in full)
inactive: outcome (NIH3T3) inactive [at 17.4 µM] | Potency (C33A) | Potency (CAOV3) | outcome (CASKI) | Potency (Es-2) | Potency (HeLa) | Potency (Hek293T [2]) | Potency (JEG-3)

CC1CCC2C(C(=O)O)=CC3(O)CC(C)(C)CC123 (stereo not given)
inactive: outcome (HEK293T [1]) | Potency (C33A) | Potency (CAOV3) | outcome (CASKI) | Potency (Es-2) | Potency (HeLa) | Potency (Hek293T [2]) | Potency (JEG-3)

COc1cc(C(CO)CO[C@@H]2O[C@H](CO)[C@@H](O)[C@H](O)[C@H]2O)ccc1O (stereo not given in full)
inactive: outcome (HEK293T [1]) | Potency (C33A) | Potency (CAOV3) | Potency (Es-2) | Potency (HeLa) | Potency (Hek293T [2]) | Potency (JEG-3)

CC(CCc1ccc(O)cc1)O[C@@H]1O[C@H](CO[C@@H]2OC(CO)[C@H](O)[C@H]2O)[C@@H](O)[C@H](O)[C@H]1O (stereo not given in full)
inactive: outcome (HEK293T [1]) inactive [at 17.4 µM] | Potency (C33A) | Potency (CAOV3) | outcome (CASKI) | Potency (Es-2) | Potency (HeLa) | Potency (Hek293T [2]) | Potency (JEG-3)

CC(=O)NC(Cc1ccccc1)C(=O)NC(C(=O)O)C(C)C (stereo not drawn) (Ac-Phe-Val-OH; configuration not given here)
inactive: outcome (HEK293T [1]) | Potency (C33A) | Potency (CAOV3) | Potency (Es-2) | Potency (HeLa) | Potency (Hek293T [2]) | Potency (JEG-3)

CC(=O)OC1CCC2(C)C(CCC3(C)C2CC=C2C4CC(C)(C)CCC4(C)CCC23C)C1(C)C(=O)O (stereo not given)
inactive: outcome (HEK293T [1]) inactive [at 17.4 µM] | Potency (C33A) | outcome (CASKI) | Potency (Es-2) | Potency (HeLa) | Potency (Hek293T [2]) | Potency (JEG-3)

CC(C)C1CCC(CO)=CC1/C=C(\CO)C(=O)OCC1(O)CCC(C(C)C)C2C=C(C(=O)O)COC(=O)C21 (stereo not given)
inactive: outcome (HEK293T [1]) inactive [at 17.4 µM] | Potency (C33A) | outcome (CASKI) | Potency (Es-2) | Potency (HeLa) | Potency (Hek293T [2]) | Potency (JEG-3)

CC1(C)CC[C@]2(C(=O)O)CC[C@]3(C)C(=CCC4[C@@]5(C)CC[C@H](O[C@H]6O[C@H](C(=O)O)[C@@H](O)[C@H](O[C@@H]7O[C@H](CO)[C@H](O)[C@H](O)[C@H]7O)[C@H]6O)C(C)(C)C5CC[C@]43C)[C@@H]2C1 (stereo not given in full)
inactive: outcome (HEK293T [1]) inactive [at 9.27 µM] | activity change, negative = cytotoxicity (C33A) 17.4% [at 11.6 µM] | activity change, negative = cytotoxicity (CAOV3) 23.8% [at 11.6 µM] | activity change, negative = cytotoxicity (CASKI) 10.6% [at 11.6 µM] | activity change, negative = cytotoxicity (Es-2) 0.636% [at 11.6 µM] | activity change, negative = cytotoxicity (HeLa) -3.8% [at 11.6 µM] | activity change, negative = cytotoxicity (Hek293T [2]) 18.4% [at 11.6 µM] | activity change, negative = cytotoxicity (JEG-3) -1.28% [at 11.6 µM]

O=C(O)CC1(O)C(=O)Nc2ccccc21 (stereo not given)
inactive: outcome (HEK293T [1]) inactive [at 92 µM] | Potency (C33A) | outcome (CASKI) | Potency (Es-2) | Potency (Hek293T [2]) | Potency (JEG-3)

CCC(=O)OCC(=O)[C@@]1(OC(=O)CC)[C@@H](C)C[C@H]2[C@@H]3CCC4=CC(=O)C=C[C@]4(C)[C@@]3(F)[C@@H](O)C[C@@]21C
inactive: outcome (NIH3T3) | Potency (C33A) | Potency (CAOV3) | outcome (CASKI) | Potency (Es-2) | Potency (HeLa) | Potency (Hek293T [2]) | Potency (JEG-3)

COc1c2c(c(C)c3c1C(=O)OC3)OC1(C)CC(O)C34OC(OC)(CCC3(C)C1C2)OC4(C)CO (stereo not given)
inactive: outcome (NIH3T3) inactive [at 17.4 µM] | Potency (C33A) | Potency (CAOV3) | outcome (CASKI) | Potency (Es-2) | Potency (HeLa) | Potency (Hek293T [2]) | Potency (JEG-3)

c1ccc2c(Nc3nnc(-c4ccncc4)s3)cccc2c1
inactive: outcome (HEK293T [1]) | Potency (C33A) | Potency (CAOV3) | outcome (CASKI) | Potency (Es-2) | Potency (HeLa) | Potency (JEG-3)

CC1=C2CC3C(CCC3(C)O)C(C)(O)CC2OC1=O (stereo not given)
inactive: outcome (HEK293T [1]) | Potency (C33A) | Potency (CAOV3) | outcome (CASKI) | Potency (Es-2) | Potency (HeLa) | Potency (Hek293T [2]) | Potency (JEG-3)
